Results as given in PubChem BioAssay (NCATS).
“And” between values parts separate entries of the source, which are not always exact repeats. Equal values may be shown once. Inconclusive results are not listed. Where a structure was tested more than once in an assay, its records may differ in their call. The source made the active and inactive calls. The call rests on the fitted dose curve; in most records, active means well fitted curve in the direction sought with a large enough effect; inconclusive means small, poorly fitted or top-dose-only effect, or another doubt; inactive means no such curve, though single readings can be large; an effect the other way counts as inactive or inconclusive.

Key:
[1] = qHTS assay for measurement of the activity of small molecule inhibitors on Zika virus induced Caspase-3 activity in human astrocytoma cells (AID 1224859)
How it was run: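 Human SNB-19 astrocytoma cells in RPMI 1640 with 10% FBS receive compound one hour ahead of Zika virus at 2 FFU/cell. After 6 h infection, caspase-3/7 activity is detected by Caspase-Glo luminescence.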

[2] = qHTS Screen of the MIPE 4.0 Collection Against Ewings Sarcoma (RDES) (AID 1259252); further: nearly all actives have a fitted effect of over 35% in size; further: potency means the concentration at half of the fitted maximal effect
How it was run: (§1)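 Viability screen: 48 h incubation at 37C, 95% humidity, 5% CO2 with serially titrated compound, followed by CellTiter-Glo readout.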

[3] = qHTS Screen of the MIPE 4.0 Collection Against Ewings Sarcoma (TC71) (AID 1259253); further: nearly all actives have a fitted effect of over 40% in size; further: potency means the concentration at half of the fitted maximal effect
How it was run: as §1

[4] = qHTS Screen of the MIPE 4.0 Collection Against Ewings Sarcoma (EW8) (AID 1259255); further: nearly all actives have a fitted effect of over 35% in size; further: potency means the concentration at half of the fitted maximal effect
How it was run: as §1

[5] = qHTS Screen of the MIPE 4.0 Collection Against Ewings Sarcoma (TC32) (AID 1259256); further: nearly all actives have a fitted effect of over 45% in size; further: potency means the concentration at half of the fitted maximal effect
How it was run: as §1

[6] = Identifying Small Molecule Inhibitors of Pancreatic Cancer Stem Cells (SN12C, Adherent) (AID 1259358);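 further: cell survival measured after 48 h of compound exposure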; further: potency means the concentration at half of the fitted maximal effect
How it was run: (§2)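 Monolayer and spheroid cultures are compared. Spheroids form over 14 days in stem cell medium on hydrogel-coated low-attachment plates, then are exposed to compound for 48 h before CellTiter-Glo luminescence.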

[7] = Identifying Small Molecule Inhibitors of Pancreatic Cancer Stem Cells (A278, Adherent) (AID 1259361);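 further: viability read after 48 h compound exposure; nearly all actives have a fitted effect of over 35% in size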
How it was run: as §2

[8] = P-glycoprotein substrates identified in KB-3-1 adenocarcinoma cell line, qHTS therapeutic library screen (AID 1346986); further: nearly all actives have a fitted effect of over 60% in size;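 further: potency means the concentration at half of the fitted maximal effect; potency is for cytotoxicity meaning loss of cell viability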
How it was run: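 Viability by CellTiter-Glo after 72 h compound exposure at 37 degree C, 5% CO2. Cytotoxic call: curve class -1.1 to -2.4, maximum response >50%, AC50 < 10 uM, compared across KB-3-1 and P-gp-overexpressing KB-8-5-11.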

[9] = P-glycoprotein substrates identified in KB-8-5-11 adenocarcinoma cell line, qHTS therapeutic library screen (AID 1346987); further: nearly all actives have a fitted effect of over 65% in size; further: potency means the concentration at half of the fitted maximal effect
How it was run: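 Human cervical adenocarcinoma KB-8-5-11 cells, selected in colchicine to over-express P-gp and assayed without it, were exposed for 72 h to titrated compounds. An ATP-based luminescent viability signal gave AC50.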

[10] = NS1 protein of Zika virus - qHTS assay to identify small molecule inhibitors in human HEK 293 cells (AID 1347053); further: nearly all actives have a fitted effect of over 55% in size; further: potency means the concentration at half of the fitted maximal effect
How it was run: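 In this cell-based screen, HEK 293 cultures received compound for one hour before Zika MR766 at MOI = 0.5. NS1 was quantified 24 hours later by TR-FRET, normalized to virus-free wells and infected wells.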

[11] = Identifying Small Molecule Inhibitors of Pancreatic Cancer Stem Cells (SN12C, Spheroid) (AID 1259360); conditions: Potency: SN12C spheroid viability; further: potency means the concentration at half of the fitted maximal effect
How it was run: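 Endpoint: ATP-based luminescence, 48 h drug exposure. Bortezomib at 9.2 uM final as full-kill control; DMSO vehicle as negative control; activity normalized between vehicle and cell-free wells.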

[12] = Identifying Small Molecule Inhibitors of Pancreatic Cancer Stem Cells (Panc1, Adherent) (AID 1259362); conditions: Potency: viability;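 further: compound exposure lasted 48 h before the viability read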
How it was run: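 Viability is scored by CellTiter-Glo luminescence 48 h after dosing, expressed as percent activity against vehicle and no-cell references. Spheroid formats rely on cells cultured 14 days in stem cell media beforehand.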

N#Cc1c(O)c2c(-c3ccc(-c4ccccc4O)cc3)csc2[nH]c1=O
active: Potency [2] 14.8 µM | Potency [3] 18.7 µM | Potency [4] 20.9 µM | Potency [5] 23.5 µM
inactive: Potency [1] | Potency [6] | IC50 (viability decrease) [7] | Potency [8] | Potency [9] | Potency [10]

Cn1c(=O)n(-c2ccc(C(C)(C)C#N)cc2)c2c3cc(-c4cnc5ccccc5c4)ccc3ncc21
active: Potency [2] 0.0469 µM | Potency [3] 0.059 µM | Potency [4] 0.0296 µM | Potency [5] 0.0332 µM | Potency [6] 0.0743 µM | Potency [11] 0.148 µM | Potency [9] 366 nM and 18.7 nM
inactive: Potency [1]

COc1ccc(OC)c(-c2nnc3ccc(-c4ccc(OC)c(O[C@@H]5CCOC5)c4)nn23)c1
active: Potency [2] 16.6 µM | Potency [3] 16.6 µM | Potency [4] 11.8 µM | Potency [5] 16.6 µM | Potency [6] 20.9 µM | Potency [11] 18.7 µM | Potency [9] 4.61 µM | Potency [10] 9.35 µM
inactive: Potency [1]

COc1ccc2c(c1)CC[C@@H](CN(C)CC(=O)O)[C@H]2c1ccccc1
inactive: Potency [1] | Potency [6] | Potency [11]
1.66 µM (active) and inactive: Potency [9]
active: Potency [2] 2.35 µM | Potency [3] 3.72 µM | Potency [4] 2.35 µM | Potency [5] 2.35 µM

C=CC(=O)Nc1cccc(Oc2nc(Nc3ccc(N4CCN(C)CC4)cc3OC)ncc2Cl)c1
active: Potency [2] 0.0187 µM | Potency [3] 0.0074 µM | Potency [4] 0.0209 µM | Potency [5] 0.0148 µM | Potency [6] 23.5 µM | Potency [10] 33.2 µM
inactive: Potency [1]
inactive and 20.6 µM (active): Potency [9]

COc1cc2c(Oc3ccc4[nH]c(C)cc4c3F)ncnc2cc1OCCCN1CCCC1
active: Potency [2] 23.5 µM | Potency [3] 23.5 µM | Potency [4] 23.5 µM | Potency [5] 16.6 µM | Potency [6] 2.35 µM | IC50 (viability decrease) [7] 16.6 µM | Potency [8] 23.1 µM | Potency [9] 23.5 µM and 18.4 µM
inactive: Potency [1]

O=C(O)[C@H](Cc1c[nH]c2ccccc12)N1C(=O)c2ccccc2C1=O
inactive: Potency [1] | Potency [2] | Potency [3] | Potency [4] | Potency [5] | Potency [6] | Potency [11] | Potency [12] | Potency [9] | Potency [10]

CC(C)[C@H](C(=O)Nc1ccc(C(=O)NO)cc1)c1ccccc1
inactive: Potency [1]
active: Potency [2] 0.833 µM | Potency [3] 0.662 µM | Potency [4] 0.526 µM | Potency [5] 0.526 µM | Potency [6] 3.72 µM | IC50 (viability decrease) [7] 0.833 µM | Potency [9] 1.48 µM

O=C(NCCS(=O)(=O)c1ccc(C(F)(F)F)cn1)c1ccc(Cl)cc1
inactive: Potency [1] | Potency [2] | Potency [3] | Potency [4] | Potency [5] | Potency [6] | Potency [11] | Potency [8] | Potency [10]

CCCCc1nc2cc(C=CC(=O)NO)ccc2n1CCN(CC)CC
inactive: Potency [1] | Potency [10]
active: Potency [2] 0.187 µM | Potency [3] 0.372 µM | Potency [4] 0.469 µM | Potency [5] 0.0935 µM | Potency [6] 2.96 µM | Potency [9] 7.43 µM

Cc1cn2c(-c3cn[nH]c3)cnc2c(Nc2ccc(C(=O)N3CCNCC3)cc2F)n1
active: Potency [2] 16.6 µM | Potency [3] 18.7 µM | Potency [4] 16.6 µM | Potency [5] 13.2 µM | Potency [6] 20.9 µM
inactive: Potency [1] | Potency [9]

Cc1ccc(C(=O)Nc2ccc(CN3CCN(C)CC3)c(C(F)(F)F)c2)cc1C#Cc1cnc2cccnn12
active: Potency [2] 5.26 µM | Potency [3] 4.69 µM | Potency [4] 5.9 µM | Potency [5] 5.9 µM | Potency [6] 16.6 µM | Potency [11] 23.5 µM | Potency [9] 2.09 µM and 3.66 µM | Potency [10] 11.8 µM
inactive: Potency [1]

Cc1cnc(-c2cnc(NCCNc3ccc(C#N)cn3)nc2-c2ccc(Cl)cc2Cl)[nH]1
active: Potency [2] 8.33 µM | Potency [3] 11.8 µM | Potency [4] 16.6 µM | Potency [5] 11.8 µM
inactive: Potency [1] | Potency [6] | Potency [11] | Potency [9] | Potency [10]

CC(=O)Nc1sc2c(c1-c1nc3ccccc3s1)CNC2
active: Potency [2] 16.6 µM | Potency [3] 14.8 µM | Potency [4] 16.6 µM | Potency [5] 13.2 µM | Potency [9] 16.6 µM and 13 µM
inactive: Potency [1] | Potency [6] | Potency [10]

CC=C1NC(=O)[C@H]2CSSCCC=C[C@H](CC(=O)N[C@H](C(C)C)C(=O)N2)OC(=O)[C@H](C(C)C)NC1=O
inactive: Potency [1]
active: Potency [2] 0.0148 µM | Potency [3] 0.0209 µM | Potency [4] 0.0187 µM | Potency [5] 0.0148 µM | Potency [6] 0.0053 µM | Potency [11] 0.0053 µM | Potency [9] 8.33 µM | Potency [10] 4.18 µM

CCN1CCN(Cc2ccc(-c3cc4c(N[C@H](C)c5ccccc5)ncnc4[nH]3)cc2)CC1
active: Potency [3] 0.0053 µM | Potency [4] 0.0332 µM | Potency [5] 0.0148 µM | Potency [6] 23.5 µM
inactive: Potency [1] | Potency [2] | Potency [9]
